The results in this text go back to PubChem BioAssay (NCI).

About 83,000 compounds went through this panel and 20% of them were active in at least one assay; those are over-represented in the sample as a whole.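 How to read the values: 0–100, growth inhibition (40 = 60% inhibited); 0, no net growth; -100 to 0, cell death (-40 = 40% of starting cells died; -100 = all dead).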 A number with no mark means an inactive call. Active and inactive are the calls of the source. Rule for the calls: active = growth percent below 10; inactive = the rest.

Some test systems named below: NCI-H23 lung; NCI-H226 lung; NCI-H322M lung; HOP-62 NSCLC; NCI-H460 lung; HOP-92 NSCLC; A549/ATCC NSCLC; 786-0 renal; COLO 205 colon; DU-145 prostate; K-562 leukemia; MALME-3M melanoma; MDA-MB-231 breast; RXF 393 renal; SF-268 CNS; SF-295 CNS; SF-539 CNS; UACC-257 melanoma; M14 melanoma.
Common to all, as to test: NCI-60 one-dose screen, 48 h (100 = growth as untreated, 0 = no growth, -100 = all killed)
Settings in all cases: 10 µM unless noted

With `OC(c1cc(-c2cccc(Cl)c2)nc2ccccc12)C1CCCCN1` (configuration not stated), the growth with NCI-H23 lung is 3.63% (active); with NCI-H226 lung, 31.2%; in the assay with NCI-H322M lung, -12.3% (active); with HOP-62 NSCLC, -67.3% (active); in the assay on NCI-H460 lung, -47% (active); in the assay on HOP-92 NSCLC, -17.6% (active). The growth in the assay on A549/ATCC NSCLC was -90.4% (active); in the assay on 786-0 renal, -82.6% (active); in the assay with COLO 205 colon, -85.7% (active); with DU-145 prostate, -33.8% (active); with K-562 leukemia, -47.2% (active); with MALME-3M melanoma, -69.6% (active). In addition, the growth in the assay on MDA-MB-231 breast is -6.36% (active); with RXF 393 renal, -46.4% (active); with SF-268 CNS it was 21.4%; in the assay with SF-295 CNS it was -47.5% (active); in the assay on SF-539 CNS it was -52.9% (active); in the assay on UACC-257 melanoma it was -91.9% (active). The growth with M14 melanoma was -81.5% (active).
Regarding `CCCCCN1C(=O)CCC1=O`, the growth in the assay on NCI-H23 lung was 110%; in the assay on NCI-H226 lung, 101%; with NCI-H322M lung it was 110%; in the assay on HOP-62 NSCLC it was 92.9%; in the assay with NCI-H460 lung, 120%; in the assay on HOP-92 NSCLC it was 79.3%. In addition, the growth with A549/ATCC NSCLC is 99%; in the assay on 786-0 renal it was 111%; in the assay on COLO 205 colon, 99.4%; in the assay with DU-145 prostate, 101%; in the assay on K-562 leukemia, 114%; in the assay on MALME-3M melanoma, 90.3%. Also, the growth with MDA-MB-231 breast is 109%; in the assay with RXF 393 renal, 122%; with SF-268 CNS, 93.3%; with SF-295 CNS it was 101%; with SF-539 CNS, 102%; in the assay on UACC-257 melanoma, 99.4%. Further, the growth in the assay with M14 melanoma is 107%.
For the compound `O=C(NCCNC(=O)Oc1cccc2ccccc12)Oc1cccc2ccccc12`, the growth is 91.2% with NCI-H23 lung; 79% with NCI-H226 lung; 99.1% in the assay with NCI-H322M lung; 84.7% with HOP-62 NSCLC; 106% with NCI-H460 lung; 79.8% in the assay with HOP-92 NSCLC. Further, the growth with A549/ATCC NSCLC was 93.4%; with 786-0 renal it was 106%; in the assay with COLO 205 colon, 94.7%; in the assay on DU-145 prostate it was 112%; in the assay on K-562 leukemia, 102%; with MALME-3M melanoma, 141%. Also, the growth is 68.8% in the assay with MDA-MB-231 breast; 104% in the assay on RXF 393 renal; 83.9% in the assay with SF-268 CNS; 111% in the assay with SF-295 CNS; 101% in the assay with SF-539 CNS; 88.3% with UACC-257 melanoma. Also, the growth in the assay on M14 melanoma was 107%.
`CC(=O)[C@H]1CC[C@H]2[C@@H]3C[C@H](C)C4=CC(=O)CC[C@]4(C)[C@H]3C(=O)C[C@]12C`: the growth in the assay with NCI-H23 lung was 102%; with NCI-H226 lung it was 104%; with NCI-H322M lung, 117%; in the assay with HOP-62 NSCLC it was 99.1%; with NCI-H460 lung it was 107%; in the assay on HOP-92 NSCLC, 85.3%. For the same compound, the growth in the assay with A549/ATCC NSCLC was 98.7%; in the assay on 786-0 renal, 112%; in the assay on COLO 205 colon, 94.3%; in the assay on DU-145 prostate, 112%; in the assay with K-562 leukemia, 106%; with MALME-3M melanoma it was 109%. The growth in the assay with MDA-MB-231 breast was 108%; in the assay on RXF 393 renal it was 103%; with SF-268 CNS, 96.6%; in the assay with SF-295 CNS, 120%; in the assay on SF-539 CNS, 98.5%; in the assay with UACC-257 melanoma, 102%. Moreover, in the assay with M14 melanoma, the growth is 101%.
Turning to `COc1cc(/C=C/C(=O)CC(=O)/C=C/c2ccc(OC(=O)CCNC34CC5CC(CC(C5)C3)C4)c(OC)c2)ccc1OC(=O)CCNC12CC3CC(CC(C3)C1)C2`, the growth was 28.5% in the assay on NCI-H23 lung; 39.8% with NCI-H226 lung; 63.4% in the assay on NCI-H322M lung; 66.9% in the assay with HOP-62 NSCLC; 10.3% with NCI-H460 lung; 18.5% in the assay on HOP-92 NSCLC. Besides, the growth was 63.1% with A549/ATCC NSCLC; 16.7% with 786-0 renal; 45.9% in the assay with COLO 205 colon; -7.16% (active) in the assay with DU-145 prostate; 7.62% (active) in the assay on K-562 leukemia; 38.6% in the assay on MALME-3M melanoma. In addition, the growth is 52.4% in the assay on MDA-MB-231 breast; -37.7% (active) in the assay with RXF 393 renal; 16.5% in the assay with SF-268 CNS; 51% in the assay on SF-295 CNS; -18.2% (active) in the assay with SF-539 CNS; 73.9% in the assay with UACC-257 melanoma. In addition, in the assay on M14 melanoma, the growth was 16.5%.
On to `CC[N+](CCCCCCCCCC[N+](CC)(c1ccccn1)c1ccccn1)(c1ccccn1)c1ccccn1`, for which the growth was 1.17% (active) in the assay with NCI-H23 lung; 33.2% in the assay on NCI-H226 lung; -15.8% (active) in the assay on NCI-H322M lung; 10.7% with HOP-62 NSCLC; 0.887% (active) in the assay on NCI-H460 lung; -22.5% (active) with HOP-92 NSCLC. Further, the growth in the assay with A549/ATCC NSCLC is 1.29% (active); in the assay with 786-0 renal, 34.5%; in the assay on COLO 205 colon, -80% (active); with DU-145 prostate it was 13.6%; in the assay on K-562 leukemia, -2.68% (active); in the assay on MALME-3M melanoma, -10.7% (active). Moreover, the growth was 15.9% in the assay with MDA-MB-231 breast; 46.1% in the assay on RXF 393 renal; 17.1% with SF-268 CNS; -71.2% (active) with SF-295 CNS; 11% in the assay with SF-539 CNS; -19.2% (active) in the assay with UACC-257 melanoma. The growth with M14 melanoma is 10.3%.
As to `COc1cnc2c(c1)C(=O)c1c-2n(CCCn2ccnc2)c(=O)c2cc(F)ccc12`, the growth was -36.7% (active) in the assay on NCI-H23 lung; -67.9% (active) with NCI-H226 lung; -1.28% (active) in the assay on NCI-H322M lung; -29.8% (active) in the assay on HOP-62 NSCLC; -62.9% (active) in the assay with NCI-H460 lung; -15.9% (active) with HOP-92 NSCLC. Besides, the growth in the assay on A549/ATCC NSCLC is -20.8% (active); in the assay with 786-0 renal it was -62.6% (active); in the assay with COLO 205 colon, -34% (active); in the assay with DU-145 prostate it was -56.4% (active); in the assay on K-562 leukemia, -4.93% (active); with MALME-3M melanoma, -52.2% (active). The growth in the assay on MDA-MB-231 breast is 5.66% (active); with RXF 393 renal it was -55.9% (active); with SF-268 CNS, 3.73% (active); in the assay on SF-295 CNS, -5.57% (active); in the assay with SF-539 CNS it was -60.6% (active); in the assay on UACC-257 melanoma, -34.7% (active). In the assay with M14 melanoma, the growth was -39.9% (active).
In the case of `COc1cc(C2CC(C3C(=O)N(C)C(=O)N(C)C3=O)=NN2C=O)cc(OC)c1OC` (configuration not stated), the growth with NCI-H23 lung is 97.3%; in the assay on NCI-H226 lung it was 95.8%; with NCI-H322M lung it was 91.2%; in the assay on HOP-62 NSCLC, 73.5%; with NCI-H460 lung, 99.9%; in the assay with HOP-92 NSCLC, 105%. Besides, the growth in the assay on A549/ATCC NSCLC is 75.1%; in the assay with 786-0 renal it was 108%; in the assay on COLO 205 colon it was 98.7%; in the assay on DU-145 prostate, 111%; in the assay on K-562 leukemia, 88%; in the assay on MALME-3M melanoma, 109%. Also, the growth is 103% in the assay on MDA-MB-231 breast; 109% in the assay on RXF 393 renal; 102% in the assay with SF-268 CNS; 98.1% in the assay with SF-295 CNS; 104% in the assay with SF-539 CNS; 78.3% with UACC-257 melanoma. Besides, the growth in the assay on M14 melanoma was 84%.
